A selection: hits, their analogues and other compounds. The true share with any hit is near 10%.
Six1-Eya2 blk – inhibitors of human Six1/Eya2 interaction; AID 651725; activity change, % (test concentration not listed); Q15475+O00167; 360,000 compounds, 0.56% hits; AlphaScreen GST-Six1/His-Eya2 binding, biochemical; hits give low values; in the data active = activity change below about -65%; inconclusive = mostly about -30% to -63%
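AlphaScreen with GST-Six1 and His-Eya2 (5X mix: 250 nM and 500 nM), glutathione donor and nickel acceptor beads; buffer 50 mM Tris pH 8.0, 300 mM NaCl, 1 mM TCEP; 1 h at 37 C in the dark.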
BAZ2B inh – blocks human BAZ2B; Q9UIF8; AlphaScreen BAZ2B-H3K14Ac peptide displacement; Potency, µM (doses to about 114 µM), usual class: inhibitors; 360,000 compounds, 4.4% hits; note: nearly all actives have a fitted effect of over 60% in size
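Complex of BAZ2B and biotin-H3K14Ac (50 nM apiece) forms over 30 min at RT, then faces library compounds up to 110 uM for another 30 min; AlphaScreen beads added, 20 min dark incubation, luminescence read.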
JMJD2A Tudor – JMJD2A Tudor domain (human) inhibition; O75164; AlphaScreen JMJD2A-Tudor / H3K4me3 peptide binding; Potency, µM (titrated, usually from 114 µM), hits mostly inhibitors; 390,000 compounds, 4.4% hits; note: nearly all actives have a fitted effect of over 50% in size
HP1b chromo inh – inhibitors of HP1-beta chromodomain binding to methylated histone tails; P83916; AlphaScreen HP1-beta / biotin-H3K9me3 peptide binding; Potency, µM (top dose mostly 114 µM), most hits filed as inhibitors; 390,000 compounds, 0.56% hits; note: nearly all actives have a fitted effect of over 70% in size
Target sequence (P83916 whole entry, looked up): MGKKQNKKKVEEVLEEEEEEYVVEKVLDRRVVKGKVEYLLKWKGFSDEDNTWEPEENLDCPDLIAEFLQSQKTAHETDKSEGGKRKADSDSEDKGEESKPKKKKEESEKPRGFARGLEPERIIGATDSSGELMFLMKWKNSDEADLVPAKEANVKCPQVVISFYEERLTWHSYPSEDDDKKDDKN
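Compound inhibition of the preformed complex between 50 nM HP1-beta and 50 nM biotinylated H3K9me3 peptide was read by AlphaScreen. Buffer was PBS pH 7.4 with 0.01% Tween-20. Incubations ran 30 min at room temperature, with 10 ug/mL donor/acceptor beads.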
CtBP-E1A blk – inhibitors of CtBP/E1A interaction; 340,000 compounds, 0.49% hits; AlphaScreen GST-E1A/His-CtBP binding, 1536-well; hits give low values; activity change, % (test concentration not listed); in the data active = activity change below about -65%; inconclusive = mostly about -30% to -63%
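Homogeneous bead-based format: GST-tagged E1A captured on glutathione donor beads, His-tagged CtBP on nickel acceptor beads; compounds precede bead addition by 2 h at 37 °C.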
G9a inh – inhibitors of human histone lysine methyltransferase G9a; Q96KQ7; G9a H3K9 monomethylation, AlphaScreen, 2 h; Potency, µM (highest dose often 102 µM), usual class: inhibitors; 350,000 compounds, 8.8% hits; AID 504332; note: nearly all actives have a fitted effect of over 75% in size
Target sequence (Q96KQ7 913-1193 limits assumed): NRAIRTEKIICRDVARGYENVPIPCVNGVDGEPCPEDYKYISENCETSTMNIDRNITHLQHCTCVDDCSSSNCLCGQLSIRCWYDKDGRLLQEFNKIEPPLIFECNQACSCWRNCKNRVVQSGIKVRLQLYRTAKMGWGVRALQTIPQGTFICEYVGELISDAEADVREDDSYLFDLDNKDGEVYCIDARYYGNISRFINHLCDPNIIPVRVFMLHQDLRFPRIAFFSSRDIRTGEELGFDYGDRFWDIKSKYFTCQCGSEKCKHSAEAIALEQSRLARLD
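Compounds were preincubated with 20 nM G9a for 15 min, after which biotinylated H3K9 peptide (500 nM) and SAM (20 uM) started a 2 h room-temperature reaction. Monomethylated product was quantified by antibody-based AlphaScreen chemiluminescence.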
Large screens that a line does not name were inactive. Unless noted, calls come from the whole dose curve; as a rule, active = well fitted inhibition curve with a large enough effect; inconclusive = small, poorly fitted or top-dose-only effect; inactive = no such curve, though single readings can be large or run the other way.

CC(C)CC(=O)Nc1c2c(nn1-c1ccc([N+](=O)[O-])cc1)CS(=O)(=O)C2	none
O=C(CSc1nnc(CNC(=O)c2ccc(F)cc2)o1)Nc1nccs1	Six1-Eya2 blk -88.0, BAZ2B inh 79.4µM, CtBP-E1A blk -86.6 (no result: G9a inh)
CCCOc1ccc(/C=N/NC(=O)CSc2ccccn2)cc1OC	none (no result: G9a inh)
O=C(CSc1cccc2cccnc12)Nc1cc(C(=O)O)cc(C(=O)O)c1	Six1-Eya2 blk inconclusive, CtBP-E1A blk -83 (no result: G9a inh)
NC(=O)NS(=O)(=O)Oc1ccccc1	JMJD2A Tudor 89.1µM (no result: G9a inh)
COc1cccc(-c2nnn(CC(=O)N3CCCCC3)n2)c1	none
C/C(=N\NC(=O)c1cccc(Br)c1)c1ccccn1	Six1-Eya2 blk -90, BAZ2B inh 3.5µM, JMJD2A Tudor 22µM
O=C(c1ccc(-c2ccc([N+](=O)[O-])cc2)o1)N1CCCC(C(F)(F)F)C1 (centres undefined)	Six1-Eya2 blk inconclusive, BAZ2B inh inconclusive, JMJD2A Tudor inconclusive, HP1b chromo inh inconclusive, G9a inh 14µM
Cc1ccc(C)c(NC(=S)/C(=C(\[O-])c2ccc(Cl)s2)[n+]2ccccc2)c1	BAZ2B inh 35.5µM, JMJD2A Tudor inconclusive, G9a inh inconclusive
CCc1ccc(CN2CCN(S(=O)(=O)Cc3ccccc3)CC2)cc1	BAZ2B inh 18µM, JMJD2A Tudor 0.79µM, G9a inh inconclusive
CCc1cc(C(=O)OC)c(NC(=O)CC2Nc3cc(C)c(C)cc3NC2=O)s1 (centres undefined)	G9a inh inconclusive
O=C(Nc1ccc(Cl)cc1)C1CCN(C(=O)c2ccco2)CC1	none
Cc1ccc(S(=O)(=O)Nc2cc(C)c(O)c(Sc3n[nH]c(C)n3)c2)cc1	JMJD2A Tudor 11µM, HP1b chromo inh inconclusive, G9a inh 7.1µM
C=CCn1c(SCC(=O)c2ccc(Br)cc2)nnc1C(CC(C)C)NC(=O)c1cccs1 (centres undefined)	G9a inh 50µM
CC(=O)Nc1ccc(S(=O)(=O)NNC2=NS(=O)(=O)c3ccccc32)cc1	BAZ2B inh 70.8µM
O=S(=O)(Cc1ccccc1)N1CCN(Cc2ccc(F)cc2Cl)CC1	none (no result: G9a inh)
COc1cc(CNc2ncnc3ccc(-c4c(C)noc4C)cc23)cc(OC)c1OC	none (no result: Six1-Eya2 blk, BAZ2B inh, HP1b chromo inh, CtBP-E1A blk, G9a inh)
Cc1ccc(NC(=O)c2cc(-c3cccs3)nc3ccccc23)c(C)c1	none (no result: Six1-Eya2 blk, CtBP-E1A blk)
CC(C)CC(N)c1csc(Nc2cnccn2)n1 (centres undefined)	Six1-Eya2 blk inconclusive, CtBP-E1A blk -75 (no result: BAZ2B inh, JMJD2A Tudor, HP1b chromo inh, G9a inh)
Cc1[nH]n(-c2ccccc2)c(=S)c1C=Nc1ccc([N+](=O)[O-])cc1	BAZ2B inh 10µM, JMJD2A Tudor 1.8µM, HP1b chromo inh inconclusive, G9a inh 0.89µM
Cc1cccc(-c2nc3c(cnn3-c3ccccc3)c(=O)n2-c2cccc(Cl)c2)c1	G9a inh inconclusive (no result: Six1-Eya2 blk, CtBP-E1A blk)
CCOC(=O)N1CCN(C(=O)CCCn2c(=S)[nH]c3ccc(Br)cc3c2=O)CC1	G9a inh 10µM
COc1ccc(C(=O)NCc2ccc3c(c2)CCN3C(=O)c2ccncc2)cc1	none (no result: Six1-Eya2 blk, CtBP-E1A blk)
COc1ccccc1CCn1c(=O)c(-c2cccc(Cl)c2)nc2cncnc21	none (no result: Six1-Eya2 blk, BAZ2B inh, JMJD2A Tudor, HP1b chromo inh, CtBP-E1A blk)
CC(=O)c1ccc(NS(=O)(=O)c2c(C)nc3scc(C)n3c2=O)cc1	none (no result: Six1-Eya2 blk, CtBP-E1A blk)
COc1ccc(CCNC(=O)c2ccc(OCC(=O)N3CCOCC3)c(OC)c2)cc1	G9a inh 8.9µM
CCc1nc2ccc(C(=O)Nc3ccc(C(=O)N(C)C)cc3)cn2c1N(C)CCCc1ccccc1	none (no result: BAZ2B inh, JMJD2A Tudor, HP1b chromo inh, G9a inh)
COc1cccc(NC(=O)Cn2c3ccc(F)cc3c3nc4n(c(=O)c32)CCCS4)c1	none
COc1cccc(OCCCCN2CCCCC2)c1	BAZ2B inh inconclusive, JMJD2A Tudor 8.91µM, G9a inh inconclusive
CCOc1ccc(NC(=O)CN(C)C(=O)Cn2cnc3c2c(=O)n(C)c(=O)n3C)cc1OCC	G9a inh 50.1µM
Cc1ccc(/C=C/C(=O)c2ccccc2O)cc1	BAZ2B inh inconclusive, HP1b chromo inh inconclusive (no result: G9a inh)
N#C/C(=N/Nc1ccccc1[N+](=O)[O-])C(N)=S	G9a inh 1.12µM
COC(=O)c1[nH]c2ccc(C)cc2c1NC(=O)CN1CCc2cc(OC)c(OC)cc2C1	BAZ2B inh inconclusive, G9a inh 50µM
CCCS(=O)(=O)c1c(S(=O)(=O)CCC)c2cnccn2c1C(=O)c1ccc(CC)cc1	none
COc1ccc(NCc2cc3ccccc3[nH]c2=O)cc1	BAZ2B inh inconclusive, JMJD2A Tudor inconclusive, G9a inh 50µM
CCCCCCC1CC(CCc2nc(=S)[nH][nH]2)C(=O)O1 (centres undefined)	JMJD2A Tudor 31.6µM, G9a inh 1.58µM
O=C(NCCc1ccccc1)c1ccc(Cn2c(SCc3ccccc3F)nc3cccnc32)cc1	none (no result: Six1-Eya2 blk, CtBP-E1A blk)
COc1cccc(C(=O)Nc2nc3c(s2)CCCC3)c1	BAZ2B inh inconclusive, JMJD2A Tudor inconclusive, G9a inh 10µM (no result: Six1-Eya2 blk, CtBP-E1A blk)
Cc1cc(NC(=O)c2cc(-c3ccc(Cl)c(Cl)c3)on2)n(-c2ccccc2)n1	none (no result: Six1-Eya2 blk, CtBP-E1A blk)
COc1ccc(Cl)cc1-c1cc(C(=O)NCc2cccc(Cl)c2)[nH]n1	none (no result: BAZ2B inh, JMJD2A Tudor, HP1b chromo inh, G9a inh)
Cc1cccc(Cl)c1NNC(=O)Nc1c([N+](=O)[O-])c(C)nn1C	G9a inh 16µM
COc1ccccc1OC(C)C(=O)NCC1(N2CCOCC2)CCCCC1 (centres undefined)	none (no result: Six1-Eya2 blk, CtBP-E1A blk)
COc1ccc2c(c1)-c1nc(/N=C/c3cccc(OC)c3O)sc1CC2	BAZ2B inh 50µM, JMJD2A Tudor inconclusive, HP1b chromo inh inconclusive, G9a inh 18µM
CC(C)Cn1cc(NC(=O)NCc2ccc(Cl)cc2)c2ccccc2c1=O	JMJD2A Tudor 40µM, G9a inh inconclusive (no result: Six1-Eya2 blk, CtBP-E1A blk)
CC12CCC(=O)N1C(C(=O)Nc1cccc(F)c1)CS2 (centres undefined)	none
Cc1ccc(NC(=O)CN2CC(C)SC2=NC2CCCCC2)cc1 (centres undefined)	G9a inh 50µM
OCCNc1nc(Nc2cccc(O)c2)nc2ccccc12	Six1-Eya2 blk inconclusive, CtBP-E1A blk inconclusive, G9a inh 71µM
COc1cc2c(cc1OC)CN(CC(=O)Nc1ccc(C)cc1)CC2	G9a inh inconclusive
C#CCOCCOCCOCCNc1nc(N2CCN(C(=O)Cn3cc(CC(C)O)nn3)CC2)nc(N2CCN(C(=O)[C@H](CCCCN)n3cc(CCC(=O)O)nn3)CC2)n1 (some centres undefined)	G9a inh 50µM
COc1cccc(OC)c1OCCCN1CCC(Cc2ccccc2)CC1	JMJD2A Tudor 20µM, HP1b chromo inh inconclusive, G9a inh 25µM
Cc1cccc(NC(=O)/C(C#N)=C/c2ccc(F)cc2)n1	none (no result: CtBP-E1A blk)
c1c(CC2CCCC2)nnn1C[C@H]1CC[C@@H]([C@@H]2CC[C@H](Cn3cc(CC4CCCC4)nn3)O2)O1	G9a inh 40µM
N#C/C(=N\Nc1ccc(F)cc1)C(=O)C1CC1	none
CCOc1ccc(S(=O)(=O)NCCc2csc3nc(-c4ccc(F)cc4)nn23)cc1	none (no result: Six1-Eya2 blk, CtBP-E1A blk)
CCC/C=C1/CCCOC(C(=O)NCc2ccccc2)(C(F)(F)F)C1 (centres undefined)	none (no result: BAZ2B inh, G9a inh)
N#C/C(=C\c1ccccc1)C(=O)Nc1cccnc1	none (no result: CtBP-E1A blk)
CO[C@@]1(NC(=O)C2SC(=C(C(N)=O)C(=O)O)S2)C(=O)N2C(C(=O)O)=C(CSc3nnnn3C)CS[C@@H]21 (some centres undefined)	BAZ2B inh 50.1µM, JMJD2A Tudor 25.1µM, G9a inh 15.8µM
